Measurements taken from PubChem BioAssay AID1159580 (chemical genetic matrix, 2015).
Screen size: about 5,500 compounds; about 2,000 (36%) were called active. Roughly 18% stayed inconclusive and do not appear here. No stated cut-off is given here; in the data, active means normalized growth mostly below about 0.91 (no sharp cut-off); inconclusive means no clear call, values can overlap the other calls; inactive means mostly above about 0.92. The list shows a part of the results.

Test: chemical genetic growth profiling, strain panel (AID 1159580);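 further: tested at 20 µM; growth read once vehicle control cultures reached saturation at 30 °C; 1 = growth at the plate median or of vehicle wells; lower values mean less growth of the strain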
Conditions: S. cerevisiae deletion strains, growth OD

Measured: normalized growth

CNC(=O)Oc1cccc2c1OC(C)(C)O2
inactive: locus YAL013W, strain DEP1, active compounds read low 1.01 | locus YAL021C, strain ccr4, active compounds read low 0.991 | locus YAL026C, strain drs2, active compounds read low 1 | locus YAL030W, strain snc1, active compounds read low 1.01 | locus YBL061C, strain skt5, active compounds read low 1 | locus YBR009C, strain hhf1, active compounds read low 1 | locus YBR021W, strain FUR4, active compounds read low 1.03 | locus YBR023C, strain chs3, active compounds read low 1 | locus YBR171W, strain sec66, active compounds read low 1.01 | locus YBR229C, strain ROT2, active compounds read low 1.02 | locus YBR231C, strain swc5, active compounds read low 1 | locus YBR279W, strain paf1, active compounds read low 0.994 | locus YCL011C, strain gbp2, active compounds read low 1 | locus YCL016C, strain dcc1, active compounds read low 1 | locus YCL029C, strain bik1, active compounds read low 0.999 | locus YCL061C, strain MRC1, active compounds read low 0.998 | locus YCL069W, strain vba3, active compounds read low 0.998 | locus YCR088W, strain abp1, active compounds read low 1 | locus YDL005C, strain med2, active compounds read low 0.996 | locus YDL035C, strain GPR1, active compounds read low 1.02 | locus YDL040C, strain nat1, active compounds read low 1 | locus YDL074C, strain BRE1, active compounds read low 1.07 | locus YDL101C, strain DUN1, active compounds read low 1.03 | locus YDL134C, strain PPH21, active compounds read low 1.02 | locus YDL185W, strain tfp1, active compounds read low 0.995 | locus YDL192W, strain arf1, active compounds read low 0.993 | locus YDR001C, strain nth1, active compounds read low 1 | locus YDR069C, strain doa4, active compounds read low 1 | locus YDR101C, strain arx1, active compounds read low 0.989 | locus YDR137W, strain rgp1, active compounds read low 1.05 | locus YDR150W, strain NUM1, active compounds read low 1.02 | locus YDR159W, strain sac3, active compounds read low 0.988 | locus YDR162C, strain NBP2, active compounds read low 1.02 | locus YDR195W, strain ref2 0.967 | locus YDR297W, strain sur2, active compounds read low 0.997 | locus YDR318W, strain mcm21, active compounds read low 0.996 | locus YDR334W, strain swr1, active compounds read low 1.01 | locus YDR335W, strain msn5, active compounds read low 0.995 | locus YDR388W, active compounds read low 0.996 | locus YDR392W, strain spt3, active compounds read low 0.814 | locus YDR502C, strain sam2, active compounds read low 0.997 | locus YEL003W, strain gim4, active compounds read low 0.999 | locus YEL037C, strain rad23, active compounds read low 0.998 | locus YEL061C, strain CIN8 (second series), active compounds read low 1.01 | locus YEL061C, strain CIN8, active compounds read low 1.01 | locus YER015W, strain faa2, active compounds read low 1 | locus YER016W, strain bim1, active compounds read low 0.998 | locus YER110C, active compounds read low 1 | locus YER111C, strain swi4, active compounds read low 0.992 | locus YER155C, strain BEM2 (second series), active compounds read low 0.998 | locus YER155C, strain BEM2, active compounds read low 1.02 | locus YER167W, strain BCK2, active compounds read low 1.01 | locus YFR010W, strain ubp6, active compounds read low 0.987 | locus YGL078C, strain dbp3, active compounds read low 0.99 | locus YGL086W, strain mad1, active compounds read low 0.996 | locus YGL167C, strain pmr1, active compounds read low 1 | locus YGL173C, strain kem1, active compounds read low 1 | locus YGL227W, strain vid30, active compounds read low 0.999 | locus YGL240W, strain doc1, active compounds read low 0.986 | locus YGL248W, strain PDE1, active compounds read low 1.01 | locus YGL253W, strain hxk2, active compounds read low 1 | locus YGR078C, strain PAC10, active compounds read low 1.02 | locus YGR135W, strain pre9, active compounds read low 0.999 | locus YGR229C, strain SMI1, active compounds read low 1.03 | locus YGR252W, strain gcn5, active compounds read low 0.941 | locus YHR013C, strain ard1, active compounds read low 0.946 | locus YHR027C, strain rpn1, active compounds read low 1.01 | locus YHR030C, strain SLT2, active compounds read low 1.02 | locus YHR079C, strain IRE1 (second series), active compounds read low 0.99 | locus YHR094C, strain hxt1, active compounds read low 0.995 | locus YHR129C, strain ARP1, active compounds read low 1.02 | locus YHR142W, strain chs7, active compounds read low 1 | locus YHR200W, strain rpn10, active compounds read low 0.995 | locus YIL066C, strain RNR3, active compounds read low 1.02 | locus YIL073C, strain SPO22, active compounds read low 0.954 | locus YIL125W, strain kgd1, active compounds read low 1 | locus YIR030C, strain dcg1, active compounds read low 0.995 | locus YJL092W, strain hpr5, active compounds read low 1 | locus YJL095W, strain BCK1 (second series), active compounds read low 0.997 | locus YJL095W, strain BCK1, active compounds read low 1.04 | locus YJL115W, strain asf1, active compounds read low 0.997 | locus YJL129C, strain trk1, active compounds read low 1.02 | locus YJL134W, strain LCB3, active compounds read low 1.02 | locus YJL154C, strain vps35, active compounds read low 1 | locus YJL164C, strain tpk1, active compounds read low 0.991 | locus YJL166W, strain qcr8, active compounds read low 0.992 | locus YJL168C, strain set2, active compounds read low 0.991 | locus YJL187C, strain SWE1 (second series), active compounds read low 1.01 | locus YJL187C, strain SWE1, active compounds read low 1.01
